EPAC1 agonist = EPAC1 (human) agonism. Potency, µM (highest dose often 154 µM), usual class: activators. O95398. EPAC1 agonist qHTS, biochemical assay; response scale: 100% = response to 6.5 mM cAMP. hit rate 0.073% among 360,000; further: nearly all actives have a fitted effect of over 60% in size
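Fluorescent GDP-exchange assay: 100 nM EPAC1 with 250 nM Rap1B preloaded with BODIPY-GDP and 50 uM GDP; compounds tested as concentration series, 5 min at room temperature, then read every 5 min for 30 min (ex 480/em 540 nm); normalized to 6.5 mM cAMP.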
EPAC1 antagonist = antagonists of human EPAC1; EPAC1 GEF assay, Rap1b-BODIPY-GDP exchange fluorescence; AID 720709; hit rate 0.14% among 360,000; O95398; Potency, µM (titrated, usually from 115 µM), most hits filed as inhibitors; further: nearly all actives have a fitted effect of over 50% in size
EPAC2 antag = blocks human EPAC2 exchange factor | EPAC2 GEF exchange of Rap1B-BODIPY-GDP, fluorescence | Potency, µM (highest dose often 114 µM), usual class: inhibitors | hit rate 0.18% among 360,000 | Q8WZA2; further: nearly all actives have a fitted effect of over 45% in size
Target sequence (Q8WZA2 whole entry, looked up): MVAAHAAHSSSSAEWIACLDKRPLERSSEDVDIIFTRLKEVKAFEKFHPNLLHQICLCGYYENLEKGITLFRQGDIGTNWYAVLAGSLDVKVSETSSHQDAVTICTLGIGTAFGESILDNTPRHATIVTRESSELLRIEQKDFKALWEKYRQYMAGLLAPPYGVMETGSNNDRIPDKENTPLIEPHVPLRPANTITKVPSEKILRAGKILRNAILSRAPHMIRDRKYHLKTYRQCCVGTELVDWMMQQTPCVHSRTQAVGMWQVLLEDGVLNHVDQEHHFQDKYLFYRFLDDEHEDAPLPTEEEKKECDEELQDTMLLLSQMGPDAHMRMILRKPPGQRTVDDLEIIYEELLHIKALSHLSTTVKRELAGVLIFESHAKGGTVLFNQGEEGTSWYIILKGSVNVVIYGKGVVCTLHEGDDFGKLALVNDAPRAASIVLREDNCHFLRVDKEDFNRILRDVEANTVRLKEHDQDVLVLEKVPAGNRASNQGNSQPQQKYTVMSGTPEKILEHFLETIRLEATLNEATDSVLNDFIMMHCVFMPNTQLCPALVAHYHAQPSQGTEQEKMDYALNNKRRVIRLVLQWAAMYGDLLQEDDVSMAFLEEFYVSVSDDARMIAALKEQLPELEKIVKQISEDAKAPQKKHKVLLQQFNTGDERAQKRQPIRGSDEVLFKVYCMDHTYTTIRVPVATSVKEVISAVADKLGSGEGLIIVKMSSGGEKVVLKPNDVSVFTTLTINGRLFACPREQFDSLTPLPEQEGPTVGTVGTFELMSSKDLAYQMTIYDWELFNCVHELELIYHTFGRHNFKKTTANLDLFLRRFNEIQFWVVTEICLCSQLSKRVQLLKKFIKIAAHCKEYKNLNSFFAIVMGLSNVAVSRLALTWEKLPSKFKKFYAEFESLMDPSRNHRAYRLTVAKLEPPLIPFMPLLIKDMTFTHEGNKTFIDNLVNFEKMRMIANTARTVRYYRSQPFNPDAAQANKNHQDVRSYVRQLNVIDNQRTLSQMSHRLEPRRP
PKM2 act = increases activity of human pyruvate kinase M2; P14618; hit rate 0.34% among 260,000; Potency, µM (highest dose often 57.5 µM), hits mostly activators; purified PKM2, Kinase-Glo ATP luminescence, activation; response scale: 0% is enzyme alone, no compound; further: nearly all actives have a fitted effect of over 55% in size
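hPK-M2, >95% pure; 0.1 mM ADP / 0.5 mM PEP final; imidazole pH7.2 buffer w/ 7 mM MgCl2, 50 mM KCl; 1 h RT; Kinase-Glo lum. Intermediate enzyme activity for dual inhibitor/activator qHTS.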
EPAC2 agonist = agonists of human EPAC2 (RAPGEF4); hit rate 0.079% among 360,000; Q8WZA2; EPAC2 activation, biochemical qHTS; response scale: 100% = 6.5 mM cAMP response; Potency, µM (titrated, usually from 154 µM), hits mostly activators; further: nearly all actives have a fitted effect of over 50% in size
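Readout is BODIPY fluorescence (480 nm excitation, 540 nm emission), which falls as labeled GDP is exchanged off Rap1B. EPAC2 at 100 nM acted on 250 nM RAP1B-BODIPY-GDP with 50 uM GDP present.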
IL2 activator = activators of IL-2 | IL-2 activation reporter assay, cell-based qHTS; stimulated with anti-CD3/CD4/CD28 beads; in transgenic mouse T cells | activation, % (series mostly up to about 46 µM) | hit rate 0.065% among 360,000; in the data active means activation above about 50%; inconclusive means mostly about 30% to 49%
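Readout is EGFP and DsRed signal by fluorescent plate cytometry after 18 h at 37 degrees C. Transgenic mouse T cells (750/well) received compound for 60 min before bead stimulation (anti-CD3, anti-CD4, anti-CD28); memory T cells served as non-tolerant control.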
Hits are given with their value; 0 = inactive; ? = inconclusive; - = not tested or not shown; [ ] = dose if it differs, or a comment. This is a sample that favours compounds with a hit; in the whole collection about 0.64% have one here. Unless noted, the call rests on the fitted dose curve; in most records, active means well fitted curve in the direction sought with a large enough effect; inconclusive means small, poorly fitted or top-dose-only effect, or another doubt; inactive means no such curve, though single readings can be large; an effect the other way counts as inactive or inconclusive.

SMILES	EPAC1 agonist	EPAC1 antagonist	EPAC2 antag	PKM2 act	EPAC2 agonist	IL2 activator
COc1cccc(NC(C)C(=O)Nc2cc([N+](=O)[O-])ccc2Cl)c1 (configuration not stated)	0	0	0	0	0	0
CCN(CC)c1ccc(/C=C2\SC(=O)N(C(C)C)C2=O)o1	0	0	0	12.6µM	0	0
Oc1ccc(Cl)cc1CNc1cccc2cccnc12	0	0	56.2µM	0[11.5 µM]	0	0
COc1cc(/C=C2/C(=N)N3C(=NC2=O)SN=C3S(C)(=O)=O)ccc1OS(=O)(=O)c1ccc(C)cc1	0	50.1µM	?	-	0	0
CN1C(=O)[C@@](O)(c2cn(C)c3ccccc23)c2cc(F)ccc21	0	0	0	-	0	0
CSc1nc2ccc(NS(=O)(=O)c3ccc4c(c3)OCCO4)cc2s1	0	0	0	15.8µM	?	0
Cc1ccc(O)c(CNc2ccc(S(=O)(=O)Nc3nccs3)cc2)c1	0	0	22.4µM	?	0	0
C/C=C\C=C/C(=O)Nc1cccc(C2=NOC3(C2)C[C@@H](C(N)=O)N(C(=O)CCCCC)C3)c1 (some centres not stated)	0	0	0	?	0	0
CC1CCN(C(=O)c2ccc(S(=O)(=O)NCc3ccco3)cc2)CC1	0	0	0	0	0	0
CN1C(=O)/C(=C\c2ccc(N(C)C)cc2)OC1=S	89.1µM	0	0	0	0	?
Oc1c(Br)cc(Br)cc1CNc1cccc2cccnc12	0	0	11.2µM	0	0	0
COc1ccc(/C=C2/C(=O)N(CC3CCCO3)C(=S)N2C)c(OC)c1 (configuration not stated)	0	50.1µM	0	0	0	0
CSc1c(C#N)c(N)nc2sc(C(=O)c3ccc(Cl)c(Cl)c3)c(N)c12	100µM	0	0	0	0	0
Cc1ccc(-c2ccc(CN3C(CC(C)C)C(=O)N(Cc4cn(CCC5OCCCO5)nn4)CCS3(=O)=O)cc2)cc1 (configuration not stated)	0	0	?	-	0	0
COC(=O)c1ccccc1NC1=C/C(=N\S(=O)(=O)c2cccs2)c2ccccc2C1=O	0	0	0	0	0	0
Cc1ccc(S(=O)(=O)Nc2ccc(C(=O)N3CCCC3)cc2)cc1	0	0	0	0	0	0
Cc1ccc(NS(=O)(=O)c2cccc3cccnc23)c(Cl)c1	0	0	28.2µM	-	0	0
CCOC(=O)c1ccc(-c2ccc(/C=C(\C#N)C(=O)NCc3cccs3)o2)cc1	0	0	0	0	0	60.9
O=C(CNC(=O)c1ccccc1F)Nc1ccccc1C(F)(F)F	0	0	0	0	0	0
CC(=O)Nc1scc(-c2ccccc2)[n+]1-c1ccc(C)cc1	0	0	31.6µM	0	0	0
O=C(CN1C(=O)N/C(=C\c2ccccc2OCc2ccc(C(=O)O)cc2)C1=O)Nc1ccccc1F	0	35µM	0	-	0	0
O=C(NCCOC(=O)c1ccc(C(=O)OCCNC(=O)c2cccnc2)s1)c1cccnc1	0	0	0	15.8µM	0	0
COc1cc([C@H]2c3[nH]c4ccccc4c3C[C@H]3C(=O)N4[C@@H](c5cc(OC)c(OC)c(OC)c5)c5[nH]c6ccccc6c5C[C@H]4C(=O)N23)cc(OC)c1OC	0	0	0	0	0	0
Cc1ccc(NS(=O)(=O)c2ccc(C(=O)N3CC(C)CC(C)C3)cc2)cc1 (configuration not stated)	100µM	0	0	-	0	0
CCOC(=O)C1=C(C)N=c2s/c(=C\c3cccn3C)c(=O)n2C1c1cccc(OC)c1OC (configuration not stated)	0	0	0	0	112µM	0
SMILES	EPAC1 agonist	EPAC1 antagonist	EPAC2 antag	PKM2 act	EPAC2 agonist	IL2 activator
O=S(=O)(NCC1CCC(NS(=O)(=O)c2c(F)cccc2F)CC1)c1ccc2c(c1)OCCO2 (configuration not stated)	0	0	0	-	0	0
Cc1occc1C(=O)NNS(=O)(=O)c1ccc([N+](=O)[O-])cc1	0	0	0	0	0	0
NS(=O)(=O)c1ccc2c(c1)C(=NO)c1cc(S(N)(=O)=O)ccc1-2	0	?	?	3.98µM	0	0
O=[N+]([O-])CC(c1ccc(F)cc1)c1c[nH]c2ccccc12 (configuration not stated)	0	0	?	-	0	0
CC1(C)CC(=O)C2=C(C1)NC(SCC(=O)Nc1ccccc1)=C(C#N)C2c1ccco1 (configuration not stated)	0	0	0	0	0	0
COc1ccc(CCNC(=O)CSc2ccc3ccccc3c2)cc1OC	0	0	0	0	0	0
O=C(Nc1ccccc1Cc1ccccc1)c1ccccc1NS(=O)(=O)c1ccc(Cl)s1	0	0	32µM	0	0	0
Oc1ccc(/C=N/Nc2ncnc3nc[nH]c23)cc1	0	0	18µM	0	0	0
CCOc1ccc(-c2c(C#N)c(N)nc3sc(C(=O)c4ccccc4)c(N)c23)cc1	0	0	0	0	0	124.7
O=C(Nc1ccccc1)c1ccccc1NS(=O)(=O)c1ccc(Cl)s1	0	0	?	0	0	0
Brc1ccc(OCc2nnnn2-c2ccccc2)cc1	0	0	0	25.1µM	0	0
CNc1ncnc2c1ncn2[C@H]1CN(Cc2cccc3ccccc23)C[C@@H](CO)O1	0	0	0	-	0	0
Cc1ccc(NS(=O)(=O)c2cccc3cccnc23)c(Br)c1	0	0	0	-	0	0
Oc1ccc(Br)cc1CNc1cccc2cccnc12	0	0	?	0	0	0
Cc1nc2ccc(NS(=O)(=O)c3ccc(F)c(C)c3)cc2[nH]1	0	0	0	0[11.5 µM]	0	0
CC(C)CC1C(=O)N(Cc2cn(CCC3OCCCO3)nn2)CCS(=O)(=O)N1Cc1ccc(-c2ccc(F)cc2)cc1 (configuration not stated)	0	0	22µM	-	0	0
O=C(Nc1ccccc1)O[C@@H]1C[C@H]2CCC(=O)N3CC[C@@H](C1)[C@@H]23	-	-	-	0	-	-
Cc1[nH]n(-c2ncc(-c3ccc(Cl)cc3)s2)c(=O)c1C(c1ccc(Cl)cc1)C(C#N)C#N (configuration not stated)	0	39.8µM	0	0	0	0
O=C(CCC1CCCN(c2ncccn2)C1)NCc1ccc(F)c(F)c1 (configuration not stated)	0	0	0	0	0	0
COc1ccc2oc3cc(Cl)ccc3c(=O)c2c1	0	0	0	-	0	0
CCn1c(C)c(C)c2cc(C(=O)NCCc3ccco3)ccc21	0	0	0	28.2µM	0	0
COc1ccc2c(n1)Sc1nc3ccccc3nc1N2	0	0	0	0	0	260
Oc1cccc(C=Nc2cccc3ccccc23)c1O	0	50µM	0	0[11.5 µM]	0	0
N#CC(c1ccccc1)C(CC(=NO)c1ccccc1)c1ccccc1 (configuration not stated)	0	0	?	-	0	0
O=C(c1ccc(S(=O)(=O)c2ccccc2Cl)c([N+](=O)[O-])c1)N1CCN(Cc2ccccc2)CC1	0	0	0	11µM	0	0
